Experimental data published in PubChem BioAssay AID687043 (Milwaukee Institute for Drug Discovery, 2013).
Out of some 16,000 compounds screened, about 250 (1.6%) were called active.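 How the source made its calls: active means inhibition above the average over every tested compound plus 3 SD (cut at about 40% in these data); inactive means the rest.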 The list comes from a sample in which actives are over-represented; it also holds similar structures and randomly drawn compounds.

The compounds below were run on Hepatitis C virus NS3 helicase (assay: HCV NS3 helicase inhibitors, primary screen, biochemical, fluorescence polarization, ChemBridge library (AID 687043)). Details: NS3h Cy5-dT15 DNA binding, at 100 µM, hits give high values.

inhibition, active:
C=CCN1C(=O)/C(=C\c2cc(OC)c(O)c([N+](=O)[O-])c2)C(=O)NC1=S 81.2%
CC(C)(C)N1C(=O)NC(=O)C(=Cc2cccs2)C1=O 75.4%
COc1ccc(N2C(=O)C=CC2=O)c([N+](=O)[O-])c1 97.8%
CCN(CC)c1ccc(NC(=O)/C(=C\c2ccccc2)NC(C)=O)cc1 56.6%
COc1ccc(C(=O)Oc2ccc3oc(=O)cc(C)c3c2)cc1OC 48.9%
Cc1ccc(C(=O)C[n+]2cc(-c3ccccc3)n3c2CCCCC3)cc1 54.5%
N#Cc1c(N)nc2sc(C(=O)Nc3ccccc3)c(N)c2c1-c1ccco1 65.7%

inhibition, inactive:
FC(F)(F)c1cc(/C=C/c2ccccc2)n[nH]1 10.2%
Cc1c(C=O)c(=O)oc2c3c4c(cc12)CCCN4CCC3 1.3%
COc1ccccc1N1CCN(S(=O)(=O)c2ccc(SC)cc2)CC1 -1.6%
COc1ccc(-c2nc3sc(-c4ccc(OC)cc4)nc3s2)cc1 6%
N/C(=N/OC(=O)c1ccccc1F)c1ccc(Br)cc1 -3.4%
COC(=O)c1ccccc1NC(=O)c1ccc(Cl)cc1 -2.8%
O=C(NCCCc1ccccc1)C1(c2ccccc2)CCCC1 27%
CCOC(=O)c1c(CN(CCO)CCO)n(C)c2c1cc(OC(C)=O)c1c2c(-c2ccccc2)nn1-c1ccccc1 -6.5%
O=C(CCc1ccccc1)N1N=C(c2cccc([N+](=O)[O-])c2)CC1(O)C(F)(F)F (configuration not stated) 8.7%
COc1ccc(N2C(=O)C3C4C=CC(C4=C(C)C)C3C2=O)c([N+](=O)[O-])c1 (configuration not stated) 15.2%
Cn1c(=O)n(CCOc2ccc(Br)cc2)c2ccccc21 13.9%
COc1cc(C(=S)N2CCOCC2)cc(OC)c1OC(=O)c1ccc(Br)cc1 15.4%
CC(=O)Nc1ccc(NC(=S)NC(=O)/C=C/c2ccccc2)cc1 -21.9%
Cc1cc(/C=C2\C(=O)NC(=O)N(c3ccc4c(c3)OCO4)C2=O)c(C)n1-c1ccc(F)cc1 14.5%
CCOc1ccc(C2=C/C(=C/c3ccc(OC)c(OC)c3)C(=O)O2)cc1 -0.3%
Cc1ccc(NC(=O)c2ccc3c(c2)OCCO3)c([N+](=O)[O-])c1 20.8%
Cc1ccc(C(=O)Nc2ccc(Cl)cc2)cc1[N+](=O)[O-] -9.5%
COc1ccccc1NC(=O)C(=O)NCc1ccccc1 -0.6%
Cc1cccc(-c2cc(NC(=O)COc3ccc(Cl)cc3Cl)n[nH]2)c1 -2.4%
CCCOC(=O)Cc1c(O)c2ccccc2[nH]c1=O -1.3%
Cc1oc2cc(Br)c(O)cc2c1C(=O)OC(C)C 9.4%
O=C(c1cnn2c(C(F)(F)F)cc(-c3cccs3)nc12)N1CCCc2ccccc21 14.1%
C=CCOc1ccccc1C=C1C(=O)NC(=O)NC1=O 34.9%
O=c1oc(-c2ccco2)nc2ccc(Cl)cc12 -3.4%
Cc1nc(SCC#N)c(C#N)c(C)c1C 9%
O=C(CC(Nc1ccc2ncccc2c1)c1ccc(F)cc1)c1ccccc1 (configuration not stated) 3.6%
COc1ccc2oc(=O)c(C(N)=O)cc2c1 2.8%
C=C(C)COc1ccc2oc(C)c(C(=O)OC)c2c1 12.1%
O=C1N=C(N2CCCC2)S/C1=C\c1cccc(Br)c1 9.8%
CCOc1cc(/C=c2\sc3nc4ccccc4n3c2=O)ccc1OC(C)c1ccccc1 (configuration not stated) 2.5%
CCOc1ccccc1NC(=O)c1ccc(CN2CCOCC2)cc1 6.1%
OCCNC1CCCc2c1[nH]c1ccc(-c3ccccc3)cc21 (configuration not stated) 2.8%
CCCCCCN1C(=O)C(=O)C(=C(O)c2ccccc2)C1c1ccccc1OC (configuration not stated) 1.4%
CCOc1ccc(C2(Cc3ccccc3)C(=O)c3ccccc3C2=O)cc1 5.5%
Cc1cc(=O)oc2ccc(OCC(=O)O)cc12 -3.9%
C=CCN1C(=O)/C(=C\c2cc(Cl)c(O)c(Cl)c2)SC1=S 21.3%
Cc1cccc(N(CC(=O)O)S(C)(=O)=O)c1 4.5%
O=C1C2C3C=CC(C3)C2C(=O)N1/N=C\c1ccc(-c2ccccc2[N+](=O)[O-])o1 (configuration not stated) 10.6%
Cc1cc(I)ccc1NC(=O)COc1ccc(Br)cc1 8%
CCCCNC(=O)C(=O)NCCCOC(C)C 4.2%
Cc1ccc(N2NC(=O)/C(=C/c3ccc4c(c3)OCO4)C2=O)cc1Cl 5.8%
Cc1cccc(NC(=O)/C=C/c2ccc(F)cc2)c1 2.2%
CCOC(=O)c1ccc(N2NC(=O)/C(=C/c3ccc(O)cc3)C2=O)cc1 5.1%
CC(C)Oc1ccc(/C=C(/NC(=O)c2ccccc2)C(=O)Nc2ccccc2)cc1 14.7%
O=C(Nc1c(F)cc(F)cc1Br)c1cc2n(n1)C(C(F)(F)F)CC(c1cccs1)N2 (configuration not stated) 11.4%
CS(=O)(=O)N1CCN(C(=O)Cc2ccccc2)CC1 7.7%
COc1ccc(C(=O)Nc2ccc(Br)cc2C)c(OC)c1 24.4%
CCOc1cc(/C=C2\C=C(c3ccc(C)cc3)OC2=O)ccc1OC(C)=O -4.9%
COc1ccc(Br)cc1/C=C1/SC(=S)N(c2cccc(C(F)(F)F)c2)C1=O 11.5%
CCOC(=O)c1cc2n(n1)C(C(F)(F)F)CC(c1ccco1)N2 (configuration not stated) 1.4%
O=C(Nc1ccncc1)c1cc2ccccc2o1 11.4%
O=C(Cn1cncn1)c1ccc(F)c(F)c1 -2.3%
COc1ccc(/C=c2\sc3n(c2=O)C(c2ccc(OC)cc2)C(C(=O)OC(C)C)=C(C)N=3)cc1 (configuration not stated) -0.7%
CCCC(=O)Nc1cccc(NC(=O)c2ccc(-c3ccc(Cl)cc3Cl)o2)c1 8.9%
Cc1ccc(COc2ccc3oc(C)c(C(=O)O)c3c2)cc1 5.2%
COc1ccc(CC(=O)Nc2cc(NC(=O)Cc3ccc(OC)cc3)cc(C(=O)NC(C)(C)C)c2)cc1 8.2%
Cc1ccc(/C=C/C(=O)Nc2cccc([N+](=O)[O-])c2)o1 6.1%
COc1ccc(N=Cc2sccc2C)c([N+](=O)[O-])c1 4.3%
CCOc1cccc2c1N(C(=O)c1ccc(OC)cc1)C(C)(C)C(=S)C2=C1SC(C(=O)OC)=C(C(=O)OC)S1 0.9%
N#Cc1c(SCC(=O)c2ccc(Cl)cc2)nc2c(c1-c1ccco1)CCCC2 -2.3%
O=C(CSc1ccccn1)N1c2ccccc2Sc2ccccc21 10.2%
Cc1cc(C)n(C(=O)c2cc(F)c(F)cc2Cl)n1 3.6%
COc1cccc(C2C(C(=O)Nc3ccccc3)=C(C)N=c3s/c(=C\c4ccncc4)c(=O)n32)c1 (configuration not stated) 2.2%
O=C(Nc1nccs1)c1ccc(NC(=O)C2CCCCC2)cc1 12.5%
O=c1c(Cl)c(Cl)cnn1Cc1c(Cl)ccc(Cl)c1Cl 5%
Cc1ccc2[nH]c(C)c(CN3CCOCC3)c(=O)c2c1 -1.6%
Cc1nc2c([N+](=O)[O-])cc(Br)cc2c(=O)[nH]1 -12.6%
CCOC(=O)c1ccc(-c2ccc(/C=C(/C#N)C(=O)Nc3ccc4ccccc4c3)o2)cc1 -1.8%
O=C(NCCc1c[nH]c2ccccc12)c1cccs1 8.2%
Cc1cc(NC(=O)c2ccc(-c3cccc([N+](=O)[O-])c3)o2)ccc1NC(=O)c1ccco1 14.7%
CCOC(=O)c1c(-c2ccc(C)cc2C)csc1NC(=S)NC(=O)c1ccccc1 3.9%
COc1ccc(C2CC(=O)C3=C(C2)Nc2ccccc2NC3c2ccc(SC)cc2)cc1 (configuration not stated) 11%
O=C(NCc1ccco1)/C(=C/c1cccc(Oc2ccccc2)c1)NC(=O)c1ccccc1 9.7%
O=C(NC(Cc1ccc(O)cc1)C(=O)O)/C(=C/c1ccccc1)NC(=O)c1ccccc1 (configuration not stated) -11.5%
Cc1cccc(OCCOc2ccc(Cl)cc2/C=C2/SC(=S)N(C)C2=O)c1 23.2%
COc1ccc(C2CC(=O)C3=C(C2)Nc2ccccc2NC3c2cccc(Cl)c2)cc1 (configuration not stated) 9.2%
COc1ccc(C(=O)CSc2nc(C)cc(C)n2)cc1[N+](=O)[O-] 18%
O=C1NN(c2ccccc2)C(=O)/C1=C/c1c(Cl)cccc1Cl 8.3%
COc1ccc(C2C=C(Nc3ccccc3)C(=O)N2c2ccccc2)c(OC)c1 (configuration not stated) -9.5%
COc1ccc(C2(CNC(=O)c3ccc(F)cc3)CCCC2)cc1OC 8.8%
COc1ccc(Nc2nc(-c3ccccc3)c3cc(C)ccc3n2)cc1 6.7%
COc1ccc(/C=C2\C(=O)NC(=S)N(c3ccc(Br)cc3)C2=O)cc1 5.9%
CC(C)(C)C(=O)Nc1ccc(C(=O)Nc2ccc(O)cc2C(=O)O)cc1 -2.6%
O=C(O)CC1S/C(=N\N=C2/C(=O)Nc3ccccc32)N(c2ccc(O)cc2)C1=O (configuration not stated) 1.8%
COc1cc(/C=C2/C(=O)NC(=O)N(c3ccc(C)cc3)C2=O)ccc1OCCOc1ccc([N+](=O)[O-])cc1 20.3%
